Source: PubChem BioAssay
Most compounds without a hit are left out; they make up all but 3.7% or so of the library.
Rv3671c protease: Rv3671c serine protease inhibitors, primary screen, biochemical, fluorescence polarization, M. tuberculosis H37Rv; P9WHR9; inhibition, % at 5.96 µM; 320,000 tested, 0.048% active; in the data active = inhibition above about 38%;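 note: extracellular domain of Rv3671c used as enzyme; 0% = enzyme with DMSO and 100% = no enzyme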
FadD28 binding: inhibitors of FadD28 bisubstrate probe binding, primary screen, biochemical, fluorescence polarization, single point; inhibition, % at 12.5 µM; 360,000 tested, 0.22% active; in the data active = inhibition above about 8.5%, passing the limit was not always enough; inconclusive = no clear call, values can overlap the other calls
Mtb bLac sens: beta-lactam sensitization of Mtb H37Rv, H37Rv. M. tuberculosis H37Rv growth with meropenem, percent inhibition. inhibition, % at 25 µM. 330,000 tested, 0.27% active; call rule not given here;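 note: growth measured after seven days incubation then overnight dye step; 0% = bacteria only wells and 100% = bacteria with antibiotic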
UGM FP inh: M. tuberculosis UGM enzyme inhibitors, primary screen, biochemical, fluorescence polarization, single point | AID 504406, 2011 | UDP-galactopyranose mutase (Mycobacterium tuberculosis (strain ATCC 25618 / H37Rv)), … | inhibition, % at 10 µM | 320,000 tested, 0.06% active | purified UGM, fluorescence polarization probe displacement; in the data active = inhibition above about 10%, passing the limit was not always enough; inconclusive = no clear call, values can overlap the other calls
Target sequence (P9WIQ1 whole entry, looked up): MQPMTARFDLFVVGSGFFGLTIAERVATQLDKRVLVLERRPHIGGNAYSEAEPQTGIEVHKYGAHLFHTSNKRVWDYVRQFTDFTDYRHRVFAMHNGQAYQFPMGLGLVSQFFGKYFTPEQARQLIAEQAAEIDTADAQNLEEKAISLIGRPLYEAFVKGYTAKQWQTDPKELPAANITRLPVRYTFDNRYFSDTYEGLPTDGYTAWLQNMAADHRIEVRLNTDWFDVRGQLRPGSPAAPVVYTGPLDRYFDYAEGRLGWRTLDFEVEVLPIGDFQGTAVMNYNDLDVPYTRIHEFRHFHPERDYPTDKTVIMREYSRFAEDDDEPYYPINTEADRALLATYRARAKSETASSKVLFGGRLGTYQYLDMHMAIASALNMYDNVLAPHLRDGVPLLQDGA
GDH-TPI counter: GDH-TPI coupling enzyme inhibitors, primary screen, artefact control for M. tuberculosis FBA inhibitor project, biochemical, absorbance, full deck; inhibition, % at 4.8 µM; 360,000 tested, 1.2% active; GDH-TPI coupled enzyme counterscreen, NADH absorbance; AID 588335, 2011; in the data active = inhibition above about 30%;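 note: 0% = DMSO wells and 100% = wells lacking the enzyme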
FBA Mtb inh: Mtb FBA enzyme inhibitors, primary screen, biochemical, fluorescence, strain H37Rv; purified M. tuberculosis FBA, fluorescence read-out; inhibition, % at 1 µM; 360,000 tested, 2.3% active; in the data active = inhibition above about 27%;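 note: 0% = vehicle and 100% = reference inhibitor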
Numbers without * were called inactive; ? = inconclusive; · = no result given; + = active, no number.

SMILES | Rv3671c protease | FadD28 binding | Mtb bLac sens | UGM FP inh | GDH-TPI counter | FBA Mtb inh
CCn1c(C)nc2cc(C(=O)N/N=C/c3ccc(N4CCOCC4)cc3)ccc21 | 8.4 | -1.2 | 2.4 | -0.5 | 34.3* | 4.0
Cc1ccc2nc3c(cc(C(=O)NCC4CCCO4)c(=N)n3CC3CCCO3)c(=O)n2c1 (configuration not stated) | 0.8 | 0.8 | 1.6 | -0.4 | 2.2 | +
CCCCCCCCCCCCCCCC[n+]1cccc(C(=O)N(CC)CC)c1 | -7.9 | 13.7* | 93.2 | -3.3 | 11.4 | 4.0
CCOC(=O)c1c(C)[nH]c(C(=O)N/N=C/c2ccc(Br)cc2)c1C | -48.6 | -3.8 | 16.9 | -0.3 | 17.1 | -0.6
Oc1cc(NCc2cccnc2)ccc1-c1nc2ccccc2o1 | -6.7 | 1.0 | 98.2 | 1.2 | 63.5* | 10.8
CN(C)CCCNC(=O)c1ccc(-c2cc3nc(NCc4cccnc4)n(C)c(=O)c3s2)cc1 | · | -3.7 | · | · | 15.6 | 11.0
Cc1[nH]c(C(=O)N/N=C/c2ccc(C(=O)O)cc2)c(C)c1C(=O)N/N=C/c1ccc(C(=O)O)cc1 | -6.7 | -7.5 | 3.8 | -0.6 | 73.8* | -0.6
O=C(NN1C(=O)/C(=C/C=C/c2ccccc2)SC1=S)c1ccncc1 | -3.6 | -1.9 | 86.5 | -5.5 | 5.7 | -12.6
COc1cc(N=Nc2cccc(S(N)(=O)=O)c2)c2ccccc2c1N | -6.4 | 9.7* | 19.9 | -2.1 | 7.8 | -13.6
Cc1ccc(S(=O)(=O)c2c(N)n(CCN3CCOCC3)c3nc4ccccc4nc23)cc1C | -2.2 | -0.3 | -2.4 | 0.5 | 13.8 | 15.0
Cc1ccc2nc3nc(NCC4CCCO4)c(C(=O)NC4CCCC4)cc3c(=O)n2c1 (configuration not stated) | -1.6 | -0.5 | 0.8 | 1.3 | 5.2 | 150.8*
CC(C)Oc1ccc2ccccc2c1CNC[C@H]1O[C@@H](n2ccc(N)nc2=O)[C@H](O)[C@@H]1O | · | 0.4 | · | · | 8.1 | -0.1
CC(=O)c1ccc(NS(=O)(=O)Cc2ccccc2)cc1 | 1.3 | -0.1 | -2.4 | 0.2 | 35.0* | 0.8
O=C(Nc1cccc(-c2nc3cc(Cl)ccc3o2)c1)C1CCCO1 (configuration not stated) | 0.3 | -0.4 | -2.2 | 1.0 | 1.6 | 7.6
COC(=O)c1ccc(NC2=CC(=O)CC(C)(C)C2)cc1 | 10.1 | -4.5 | 9.7 | -0.3 | 43.6* | 4.1
O=C(CC(=O)c1c(F)cccc1Cl)c1ccccc1O | 7.0 | -0.5 | 85.7 | 1.6 | 33.2* | 9.9
COc1ccc(-n2c(/C=C/c3ccc(O)cc3)nc3ccccc3c2=O)cc1 | -6.2 | 1.1 | -8.6 | 1.7 | 57.1* | 0.7
CCOc1ccc(Nc2oc(-c3cccs3)nc2C#N)cc1 | 3.2 | -1.4 | -2.9 | -1.9 | 17.6 | 12.9
Cc1ccc(C(=O)Nc2nnc(NC(=S)Nc3ccccc3)s2)cc1 | -81.2 | 4.6 | 47.4 | 0.8 | 24.4 | -2.1
CC(=O)Nc1ccc2nc(NC(=O)c3cccs3)sc2c1 | -24.0 | -3.9 | 85.3 | 0.2 | 53.1* | -2.2
COc1ccccc1CNc1nc(NCC2CC2)nc2ccsc12 | · | -2.2 | · | · | 3.5 | 5.3
NC(=S)N1N=C(c2ccccc2)CC1=O | · | 0.6 | · | · | 9.5 | 1.1
COc1ccccc1/C=N/NC(=O)c1cccc(NC(=O)c2ccccc2Cl)c1 | -16.1 | -2.6 | -0.4 | 0.1 | 18.9 | 2.2
COc1ccc(/C=N/Nc2cc(C)nc3ccc(OC)cc23)c(OC)c1 | 16.4 | 3.8 | 100.0 | -2.0 | 12.4 | 144.3*
COC(=O)c1cnn(-c2ccccc2)c1/C=N/NC(=S)Nc1ccccc1 | -12.3 | -2.7 | 12.2 | 5.8 | 17.7 | 2.2
SMILES | Rv3671c protease | FadD28 binding | Mtb bLac sens | UGM FP inh | GDH-TPI counter | FBA Mtb inh
CCN(CC)CCCNc1oc(/C=C/c2ccccc2)nc1C#N | 2.9 | 0.1 | 0.8 | 1.2 | 28.0 | +
N#Cc1ccc(-c2nc3ccc(Br)cn3c2Cc2ccccc2C(F)(F)F)cc1 | · | -0.8 | · | · | · | 0.6
Cn1c(NC(=O)/C=C/c2ccco2)cc(=O)n(C)c1=O | -2.4 | 0.2 | -5.3 | -1.6 | 31.0* | -3.5
CCOC(=O)c1[nH]c2ccc(OC)cc2c1NC(=O)c1ccc(OC)c(OC)c1 | -0.3 | -1.3 | -3.6 | -0.9 | 3.2 | 0.3
C=CC[C@@H](CC(=O)N[C@H](CO)Cc1ccccc1)C(=O)N[C@@H](COC(=O)[C@@H](CC=C)Cc1ccc(F)cc1)Cc1ccccc1 | -7.1 | -0.3 | 4.5 | 0.2 | 8.3 | 2.9
Nc1ccn([C@@H]2O[C@H](CNCc3ccc(OCC(=O)Nc4nccs4)cc3)[C@@H](O)[C@H]2O)c(=O)n1 | · | 0.5 | · | · | -3.3 | -1.6
CCOC(=O)c1sc(=S)n(Cc2ccccc2)c1C | -0.9 | 0.9 | -0.8 | 0.5 | 3.4 | 2.6
COc1ccc2cc(C(=O)C3CCCN(C4CCOCC4)C3)ccc2c1 (configuration not stated) | 2.6 | 0.9 | -6.2 | -2.3 | 20.1 | 148.2*
CCCNC(=O)C1(C)CCN(Cc2noc(-c3ccccc3OC)n2)C1 (configuration not stated) | · | 0.1 | · | · | 3.0 | 6.3
C=CC(C)(C)c1c2occc2c(O)c2ccc(=O)oc12 | 1.4 | 14.2* | 1.1 | · | 9.7 | -0.3
N#CC(C#N)=Cc1ccc(N2CCOCC2)cc1 | 4.6 | -1.4 | 2.9 | -1.5 | 41.2* | -7.0
COc1ccc2c(c1)c1ncn(Cc3ccco3)c(=O)c1n2C | -13.0 | -2.5 | 14.8 | 1.6 | 2.5 | 129.1*
CC1(C)Cc2c(C#N)c(SCc3ccccc3)nc(N3CCOCC3)c2CO1 | -9.5 | -0.2 | · | -1.2 | 75.0* | -5.8
Nc1ccc2oc(-c3ccc4nc[nH]c4c3)nc2c1 | 5.0 | -5.7 | -4.5 | 4.5 | 31.0* | 5.8
NC(=O)NC(=O)C(Nc1ccc(N2CCCCC2)cc1)c1ccccc1 (configuration not stated) | -9.2 | 0.0 | 1.0 | 1.0 | -0.7 | 0.8
CCN(CC)c1ccc(N=Cc2c(O)[nH]c(=O)[nH]c2=O)cc1 | -27.7 | -1.7 | -9.9 | 0.7 | 35.0* | -6.3
C[C@H](CO)N1C[C@H](C)[C@H](CN(C)C(=O)N[C@H](C)c2ccccc2)OCc2ccccc2-c2c(n(C)c3ccccc23)C1=O | · | 0.7 | · | · | 4.3 | -0.2
CC(C)CNC(=O)COc1ccc2c3c(c(=O)oc2c1)CCC3 | 1.6 | 0.1 | -5.5 | -2.0 | 8.8 | 19.0
CCOc1c2ccc(C(=O)NCc3ccco3)cc2nn1CC | -0.6 | -4.1 | -6.0 | 1.3 | 6.9 | 38.7*
